Experimental data published in PMC7862700, “An all-to-all approach to the identification of sequence-specific readers for epigenetic DNA modifications on cytosine”.

Assays:
Assay in all cases: DAPPL (digital affinity profiling via proximity ligation, sequencing); 10 mM Tris-HCl pH 7.5, 50 mM NaCl, 1 mM DTT, 4% glycerol, room temperature, 30 min; GST-TFs on glutathione beads, 16-mer random dsDNA library, 0.1% formaldehyde crosslink after washing; high values mean tight binding
HSF1 = HSF1 (Homo sapiens, UniProt Q00613 1-529); details: protein: recombinant; tags: N-terminal GST; chain copies: 3; dsDNA, one strand shown
Procedure, shortened: (§1)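 Binding signal is each hexamer's read frequency for a factor divided by its frequency in the tag-only sample. The factors were GST-fused human transcription factors from yeast, captured on glutathione beads, DNA-barcoded and pooled with that sample. Pools were incubated with 200 nmole of a random double-stranded 16-mer DNA library in Tris/NaCl/DTT/glycerol buffer at room temperature for 30 min, then washed, crosslinked with 0.1% formaldehyde, proximity-ligated with BsaI/T4 ligase (1 h, 37 °C), PCR-amplified and sequenced on an Illumina NextSeq500.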

ELK1 = biological target: T1, ELK1 (Homo sapiens, UniProt P19419 1-428); details: protein: recombinant; tags: N-terminal GST; dsDNA, one strand shown
T1 sequence: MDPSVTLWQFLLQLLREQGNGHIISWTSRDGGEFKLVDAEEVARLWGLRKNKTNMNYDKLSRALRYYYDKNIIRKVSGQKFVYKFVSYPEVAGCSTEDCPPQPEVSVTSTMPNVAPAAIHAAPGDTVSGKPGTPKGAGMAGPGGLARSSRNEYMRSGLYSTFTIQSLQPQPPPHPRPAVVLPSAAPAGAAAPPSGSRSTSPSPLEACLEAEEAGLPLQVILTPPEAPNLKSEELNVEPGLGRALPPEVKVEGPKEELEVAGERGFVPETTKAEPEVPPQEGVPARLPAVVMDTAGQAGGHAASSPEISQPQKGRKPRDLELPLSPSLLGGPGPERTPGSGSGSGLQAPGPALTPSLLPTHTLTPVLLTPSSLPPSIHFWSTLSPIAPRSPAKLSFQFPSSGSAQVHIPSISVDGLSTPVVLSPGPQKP
Procedure, shortened: as §1

GABPA = biological target: T2, GABPA (Homo sapiens, UniProt Q06546 1-454); details: protein: recombinant; tags: N-terminal GST; dsDNA, one strand shown
T2 sequence: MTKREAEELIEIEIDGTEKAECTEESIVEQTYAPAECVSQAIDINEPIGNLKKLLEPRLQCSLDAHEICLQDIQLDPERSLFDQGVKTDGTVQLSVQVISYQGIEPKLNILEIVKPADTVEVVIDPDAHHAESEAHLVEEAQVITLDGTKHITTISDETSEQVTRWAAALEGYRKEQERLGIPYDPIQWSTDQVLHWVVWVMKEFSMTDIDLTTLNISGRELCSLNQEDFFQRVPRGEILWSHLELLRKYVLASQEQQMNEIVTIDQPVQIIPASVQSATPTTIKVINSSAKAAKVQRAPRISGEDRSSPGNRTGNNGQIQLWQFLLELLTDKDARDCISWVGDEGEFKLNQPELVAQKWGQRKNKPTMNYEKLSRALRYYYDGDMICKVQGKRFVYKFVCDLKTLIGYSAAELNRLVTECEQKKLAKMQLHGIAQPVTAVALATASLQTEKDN
Procedure, shortened: as §1

ELF1 = ELF1 (Homo sapiens, UniProt P32519 1-619); details: protein: recombinant; tags: N-terminal GST; dsDNA, one strand shown
Procedure, shortened: as §1

EHF = biological target: T3, EHF (Homo sapiens, UniProt Q9NZC4 1-300); details: protein: recombinant; tags: N-terminal GST; dsDNA, one strand shown
T3 sequence: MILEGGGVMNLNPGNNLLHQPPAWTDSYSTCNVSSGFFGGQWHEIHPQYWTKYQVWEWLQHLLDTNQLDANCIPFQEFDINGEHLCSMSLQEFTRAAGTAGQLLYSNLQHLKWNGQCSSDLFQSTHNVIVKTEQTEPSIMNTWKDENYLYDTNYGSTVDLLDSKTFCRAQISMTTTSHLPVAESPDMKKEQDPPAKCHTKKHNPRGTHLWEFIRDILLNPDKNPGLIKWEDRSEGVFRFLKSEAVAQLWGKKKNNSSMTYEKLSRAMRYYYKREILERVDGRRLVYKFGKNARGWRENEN
Procedure, shortened: as §1

SPI1 = SPI1 (Homo sapiens, UniProt P17947 1-270); details: protein: recombinant; tags: N-terminal GST; dsDNA, one strand shown
Procedure, shortened: as §1

SPIB = SPIB (Homo sapiens, UniProt Q01892 1-262); details: protein: recombinant; tags: N-terminal GST; dsDNA, one strand shown
Procedure, shortened: as §1

ELK3 = biological target: T4, ELK3 (Homo sapiens, UniProt P41970 1-407); details: protein: recombinant; tags: N-terminal GST; dsDNA, one strand shown
T4 sequence: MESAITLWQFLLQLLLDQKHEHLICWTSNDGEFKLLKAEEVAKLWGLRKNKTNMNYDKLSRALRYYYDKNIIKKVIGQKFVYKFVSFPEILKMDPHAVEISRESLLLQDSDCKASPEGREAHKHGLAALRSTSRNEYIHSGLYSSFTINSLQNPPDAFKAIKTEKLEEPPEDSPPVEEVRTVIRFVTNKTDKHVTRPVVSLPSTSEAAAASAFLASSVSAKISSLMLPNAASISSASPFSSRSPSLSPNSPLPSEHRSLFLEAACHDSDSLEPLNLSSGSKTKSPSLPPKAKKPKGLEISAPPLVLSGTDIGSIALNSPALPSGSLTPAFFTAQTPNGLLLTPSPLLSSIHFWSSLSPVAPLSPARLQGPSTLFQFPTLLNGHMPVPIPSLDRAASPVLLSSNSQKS
Procedure, shortened: as §1

SPIC = biological target: T5, SPIC (Homo sapiens, UniProt Q8N5J4 1-248); details: protein: recombinant; tags: N-terminal GST; dsDNA, one strand shown
T5 sequence: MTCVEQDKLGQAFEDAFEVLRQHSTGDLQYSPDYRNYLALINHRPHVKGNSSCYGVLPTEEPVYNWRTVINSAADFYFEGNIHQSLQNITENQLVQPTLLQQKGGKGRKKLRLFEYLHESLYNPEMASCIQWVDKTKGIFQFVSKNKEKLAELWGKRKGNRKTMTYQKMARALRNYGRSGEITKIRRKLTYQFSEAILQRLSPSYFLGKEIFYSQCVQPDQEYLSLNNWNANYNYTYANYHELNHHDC
Procedure, shortened: as §1

ELF4 = ELF4 (Homo sapiens, UniProt Q99607 1-663); details: protein: recombinant; tags: N-terminal GST; dsDNA, one strand shown
Procedure, shortened: as §1

ELK4 = biological target: T6, ELK4 (Homo sapiens, UniProt P28324-2 1-405); details: protein: recombinant; tags: N-terminal GST; dsDNA, one strand shown
T6 sequence: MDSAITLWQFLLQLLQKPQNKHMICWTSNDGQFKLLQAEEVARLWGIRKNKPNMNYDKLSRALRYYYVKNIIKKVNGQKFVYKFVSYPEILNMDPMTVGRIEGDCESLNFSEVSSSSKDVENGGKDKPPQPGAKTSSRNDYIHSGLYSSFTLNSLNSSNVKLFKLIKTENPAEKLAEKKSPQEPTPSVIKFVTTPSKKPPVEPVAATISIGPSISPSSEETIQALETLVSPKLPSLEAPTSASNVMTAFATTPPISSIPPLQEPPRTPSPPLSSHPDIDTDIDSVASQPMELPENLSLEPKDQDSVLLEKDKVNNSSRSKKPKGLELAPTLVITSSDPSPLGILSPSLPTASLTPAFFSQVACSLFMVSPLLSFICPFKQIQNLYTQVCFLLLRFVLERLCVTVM
Procedure, shortened: as §1

ETV2 = biological target: T7, ETV2 (Homo sapiens, UniProt O00321 1-342); details: protein: recombinant; tags: N-terminal GST; dsDNA, one strand shown
T7 sequence: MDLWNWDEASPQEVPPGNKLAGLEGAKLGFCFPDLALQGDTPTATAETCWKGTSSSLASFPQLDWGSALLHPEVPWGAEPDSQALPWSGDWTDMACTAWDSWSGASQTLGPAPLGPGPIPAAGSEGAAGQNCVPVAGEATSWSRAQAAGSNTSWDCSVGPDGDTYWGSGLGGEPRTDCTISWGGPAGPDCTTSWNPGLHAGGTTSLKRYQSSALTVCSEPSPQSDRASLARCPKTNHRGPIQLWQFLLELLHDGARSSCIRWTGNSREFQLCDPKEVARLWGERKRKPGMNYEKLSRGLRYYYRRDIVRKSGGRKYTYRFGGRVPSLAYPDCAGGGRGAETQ
Procedure, shortened: as §1

CRX = CRX (Homo sapiens, UniProt O43186 1-299); details: protein: recombinant; tags: N-terminal GST; dsDNA, one strand shown
Procedure, shortened: as §1

ETV1 = ETV1 (Homo sapiens, UniProt P50549 1-477); details: protein: recombinant; tags: N-terminal GST; dsDNA, one strand shown
Procedure, shortened: as §1

ETV3L = biological target: T8, ETV3L (Homo sapiens, UniProt Q6ZN32 1-361); details: protein: recombinant; tags: N-terminal GST; dsDNA, one strand shown
T8 sequence: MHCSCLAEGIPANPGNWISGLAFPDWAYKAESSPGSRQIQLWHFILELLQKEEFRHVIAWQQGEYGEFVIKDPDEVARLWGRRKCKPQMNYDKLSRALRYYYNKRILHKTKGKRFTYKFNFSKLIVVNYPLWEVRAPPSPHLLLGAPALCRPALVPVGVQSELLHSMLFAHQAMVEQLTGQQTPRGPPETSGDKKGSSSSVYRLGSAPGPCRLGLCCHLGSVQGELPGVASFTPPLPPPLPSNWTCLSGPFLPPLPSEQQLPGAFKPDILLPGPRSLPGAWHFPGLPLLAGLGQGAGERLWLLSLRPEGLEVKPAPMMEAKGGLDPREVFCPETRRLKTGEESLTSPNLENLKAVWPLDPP
Procedure, shortened: as §1

ETS2 = biological target: T9, ETS2 (Homo sapiens, UniProt P15036 1-469); details: protein: recombinant; tags: N-terminal GST; dsDNA, one strand shown
T9 sequence: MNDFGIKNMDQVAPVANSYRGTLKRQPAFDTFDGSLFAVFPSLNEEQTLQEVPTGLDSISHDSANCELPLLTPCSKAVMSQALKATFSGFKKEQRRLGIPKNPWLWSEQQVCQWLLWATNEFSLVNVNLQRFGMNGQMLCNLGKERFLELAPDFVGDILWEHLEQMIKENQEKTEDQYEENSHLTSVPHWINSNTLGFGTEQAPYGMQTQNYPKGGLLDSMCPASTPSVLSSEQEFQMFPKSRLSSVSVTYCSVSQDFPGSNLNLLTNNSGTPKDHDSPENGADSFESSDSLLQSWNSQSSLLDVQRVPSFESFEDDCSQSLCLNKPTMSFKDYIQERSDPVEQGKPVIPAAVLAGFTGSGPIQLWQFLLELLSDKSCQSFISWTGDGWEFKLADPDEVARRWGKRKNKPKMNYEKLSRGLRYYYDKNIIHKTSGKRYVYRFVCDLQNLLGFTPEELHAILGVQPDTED
Procedure, shortened: as §1

ETV7 = biological target: T10, ETV7 (Homo sapiens, UniProt Q9Y603 1-341); details: protein: recombinant; tags: N-terminal GST; dsDNA, one strand shown
T10 sequence: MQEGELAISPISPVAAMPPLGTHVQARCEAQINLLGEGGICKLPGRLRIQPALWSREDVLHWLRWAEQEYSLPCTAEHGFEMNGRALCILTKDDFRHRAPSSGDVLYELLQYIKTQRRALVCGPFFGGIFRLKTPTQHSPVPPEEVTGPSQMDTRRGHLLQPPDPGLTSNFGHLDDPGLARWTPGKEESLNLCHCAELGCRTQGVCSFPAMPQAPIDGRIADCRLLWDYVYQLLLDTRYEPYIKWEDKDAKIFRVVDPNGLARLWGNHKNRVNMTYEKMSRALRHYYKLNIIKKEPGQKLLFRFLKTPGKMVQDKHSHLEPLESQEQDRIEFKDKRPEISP
Procedure, shortened: as §1

ELF5 = biological target: T11, ELF5 (Homo sapiens, UniProt Q9UKW6-2 1-255); details: protein: recombinant; tags: N-terminal GST; dsDNA, one strand shown
T11 sequence: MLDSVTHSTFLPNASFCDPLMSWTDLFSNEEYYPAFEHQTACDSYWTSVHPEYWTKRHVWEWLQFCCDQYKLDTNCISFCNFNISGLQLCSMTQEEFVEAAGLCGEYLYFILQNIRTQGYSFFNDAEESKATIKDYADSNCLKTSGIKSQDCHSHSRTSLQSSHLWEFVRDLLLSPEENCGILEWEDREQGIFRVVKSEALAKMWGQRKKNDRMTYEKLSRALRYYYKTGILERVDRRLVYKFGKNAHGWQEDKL
Procedure, shortened: as §1

ETV3 = biological target: T12, ETV3 (Homo sapiens, UniProt P41162-2 1-143); details: protein: recombinant; tags: N-terminal GST; dsDNA, one strand shown
T12 sequence: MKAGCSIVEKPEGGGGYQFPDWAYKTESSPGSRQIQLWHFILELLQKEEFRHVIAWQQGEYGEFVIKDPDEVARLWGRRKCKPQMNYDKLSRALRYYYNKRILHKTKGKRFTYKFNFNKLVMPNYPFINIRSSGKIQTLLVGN
Procedure, shortened: as §1

HSF1, sequence (Q00613 whole entry, the tested form may be a part): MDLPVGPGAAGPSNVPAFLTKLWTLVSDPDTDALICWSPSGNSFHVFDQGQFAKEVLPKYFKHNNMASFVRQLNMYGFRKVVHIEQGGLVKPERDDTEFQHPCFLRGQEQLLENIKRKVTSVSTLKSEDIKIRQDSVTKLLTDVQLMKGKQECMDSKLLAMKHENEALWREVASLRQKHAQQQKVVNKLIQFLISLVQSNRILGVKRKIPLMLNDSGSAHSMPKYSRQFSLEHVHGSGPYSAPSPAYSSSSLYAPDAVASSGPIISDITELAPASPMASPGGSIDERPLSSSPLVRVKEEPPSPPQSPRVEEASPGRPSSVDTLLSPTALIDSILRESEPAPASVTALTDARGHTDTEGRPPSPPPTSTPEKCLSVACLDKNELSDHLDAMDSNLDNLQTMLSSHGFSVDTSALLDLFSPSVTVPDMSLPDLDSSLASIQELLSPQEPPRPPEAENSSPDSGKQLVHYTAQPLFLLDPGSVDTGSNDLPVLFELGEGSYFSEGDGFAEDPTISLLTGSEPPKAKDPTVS
ELF4, sequence (Q99607 whole entry): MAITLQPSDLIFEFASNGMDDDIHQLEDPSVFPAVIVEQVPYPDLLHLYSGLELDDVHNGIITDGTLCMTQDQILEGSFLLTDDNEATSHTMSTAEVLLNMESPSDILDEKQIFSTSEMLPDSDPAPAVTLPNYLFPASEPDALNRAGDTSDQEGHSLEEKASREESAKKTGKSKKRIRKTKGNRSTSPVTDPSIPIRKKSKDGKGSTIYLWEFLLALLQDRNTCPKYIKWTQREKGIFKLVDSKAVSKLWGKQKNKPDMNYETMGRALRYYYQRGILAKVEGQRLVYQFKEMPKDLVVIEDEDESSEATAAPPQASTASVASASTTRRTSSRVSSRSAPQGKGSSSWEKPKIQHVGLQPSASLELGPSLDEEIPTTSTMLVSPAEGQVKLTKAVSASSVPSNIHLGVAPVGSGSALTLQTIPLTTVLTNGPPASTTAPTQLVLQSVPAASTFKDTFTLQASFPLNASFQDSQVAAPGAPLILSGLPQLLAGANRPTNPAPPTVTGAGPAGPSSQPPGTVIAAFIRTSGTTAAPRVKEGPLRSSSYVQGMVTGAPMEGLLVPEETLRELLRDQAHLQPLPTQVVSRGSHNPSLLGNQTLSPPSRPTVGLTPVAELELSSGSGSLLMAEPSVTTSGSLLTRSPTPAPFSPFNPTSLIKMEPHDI
SPIB, sequence (Q01892 whole entry): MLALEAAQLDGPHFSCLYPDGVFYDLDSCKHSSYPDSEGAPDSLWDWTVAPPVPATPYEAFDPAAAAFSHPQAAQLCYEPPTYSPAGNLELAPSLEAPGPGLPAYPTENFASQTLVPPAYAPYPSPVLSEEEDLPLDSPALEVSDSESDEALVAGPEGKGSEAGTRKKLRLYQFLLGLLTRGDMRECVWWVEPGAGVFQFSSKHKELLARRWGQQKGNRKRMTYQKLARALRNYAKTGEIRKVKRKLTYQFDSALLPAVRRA
ETV1, sequence (P50549 whole entry): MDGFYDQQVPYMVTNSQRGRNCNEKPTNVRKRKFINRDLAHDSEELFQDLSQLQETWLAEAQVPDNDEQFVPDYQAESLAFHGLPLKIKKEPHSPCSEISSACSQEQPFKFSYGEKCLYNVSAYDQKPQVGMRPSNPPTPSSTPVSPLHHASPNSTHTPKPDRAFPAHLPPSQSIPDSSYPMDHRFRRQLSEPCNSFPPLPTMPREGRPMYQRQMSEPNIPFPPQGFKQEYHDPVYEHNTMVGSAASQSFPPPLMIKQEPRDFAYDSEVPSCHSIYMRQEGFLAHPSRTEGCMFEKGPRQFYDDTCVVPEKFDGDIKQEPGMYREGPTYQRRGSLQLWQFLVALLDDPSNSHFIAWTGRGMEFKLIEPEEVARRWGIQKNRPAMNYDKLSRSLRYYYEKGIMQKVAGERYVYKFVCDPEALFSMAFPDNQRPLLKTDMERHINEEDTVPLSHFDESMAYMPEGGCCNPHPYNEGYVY
ELF1, sequence (P32519 whole entry): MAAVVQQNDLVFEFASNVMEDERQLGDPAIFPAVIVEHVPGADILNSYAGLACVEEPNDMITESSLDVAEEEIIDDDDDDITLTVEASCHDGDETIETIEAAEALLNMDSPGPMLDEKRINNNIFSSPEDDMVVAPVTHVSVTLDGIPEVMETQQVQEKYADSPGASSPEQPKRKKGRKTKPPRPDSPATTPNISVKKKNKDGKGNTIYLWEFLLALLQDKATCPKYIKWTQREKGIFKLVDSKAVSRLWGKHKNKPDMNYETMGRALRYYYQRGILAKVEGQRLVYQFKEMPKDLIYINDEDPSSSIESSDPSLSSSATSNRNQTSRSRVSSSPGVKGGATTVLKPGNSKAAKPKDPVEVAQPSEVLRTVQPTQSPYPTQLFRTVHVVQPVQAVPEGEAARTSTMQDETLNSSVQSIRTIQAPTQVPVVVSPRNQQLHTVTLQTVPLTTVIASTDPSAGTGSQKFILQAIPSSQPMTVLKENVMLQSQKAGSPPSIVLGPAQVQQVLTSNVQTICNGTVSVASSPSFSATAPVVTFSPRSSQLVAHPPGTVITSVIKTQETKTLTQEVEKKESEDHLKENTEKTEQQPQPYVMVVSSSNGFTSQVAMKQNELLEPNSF
CRX, sequence (O43186 whole entry): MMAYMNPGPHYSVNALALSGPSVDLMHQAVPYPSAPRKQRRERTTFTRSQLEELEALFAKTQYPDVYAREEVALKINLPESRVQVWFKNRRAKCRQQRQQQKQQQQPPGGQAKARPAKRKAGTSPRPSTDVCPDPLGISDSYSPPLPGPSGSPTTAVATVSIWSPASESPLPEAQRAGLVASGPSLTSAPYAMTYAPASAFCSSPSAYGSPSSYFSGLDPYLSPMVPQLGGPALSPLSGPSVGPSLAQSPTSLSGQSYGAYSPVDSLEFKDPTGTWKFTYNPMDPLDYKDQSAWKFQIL

Row | Sequence | binding signal (HSF1) | binding signal (ELK1) | binding signal (GABPA) | binding signal (ELF1) | binding signal (EHF) | binding signal (SPI1) | binding signal (SPIB) | binding signal (ELK3) | binding signal (SPIC) | binding signal (ELF4) | binding signal (ELK4) | binding signal (ETV2) | binding signal (CRX) | binding signal (ETV1) | binding signal (ETV3L) | binding signal (ETS2) | binding signal (ETV7) | binding signal (ELF5) | binding signal (ETV3)
1 | TCCAGT | 1.01 fold enrichment (6-mer frequency, TF over GST control) |  |  |  |  |  |  |  |  |  |  |  |  |  |  |  |  |  | 
2 | TGATAA | 1.2 fold enrichment (6-mer frequency, TF over GST control) | 1.04 fold enrichment (6-mer frequency, TF over GST control) | 1.03 fold enrichment (6-mer frequency, TF over GST control) | 1 fold enrichment (6-mer frequency, TF over GST control) | 1.07 fold enrichment (6-mer frequency, TF over GST control) | 1.05 fold enrichment (6-mer frequency, TF over GST control) | 1.05 fold enrichment (6-mer frequency, TF over GST control) | 1.09 fold enrichment (6-mer frequency, TF over GST control) | 1.04 fold enrichment (6-mer frequency, TF over GST control) | 1.07 fold enrichment (6-mer frequency, TF over GST control) | 1.06 fold enrichment (6-mer frequency, TF over GST control) | 1.02 fold enrichment (6-mer frequency, TF over GST control) | 1.52 fold enrichment (6-mer frequency, TF over GST control) | 1.07 fold enrichment (6-mer frequency, TF over GST control) | 1.06 fold enrichment (6-mer frequency, TF over GST control) | 1.01 fold enrichment (6-mer frequency, TF over GST control) | 1.08 fold enrichment (6-mer frequency, TF over GST control) | 1.02 fold enrichment (6-mer frequency, TF over GST control) | 1.05 fold enrichment (6-mer frequency, TF over GST control)
